Rows were chosen to be rich in hits. Some 4.2% of all compounds tested hit in one or more screens of this group.
TCR act = activates T cell receptor signaling. primary human leukocytes, anti-CD3, IL-2 HTRF, 48 h. 330,000 tested, under 10 active. Potency, µM (doses to about 9.22 µM), without a hit: at the top dose activation of IL-2 secretion, actives largely listed as activators; also: % of control where 0% means no effect
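48 hr co-incubation of compounds, a-CD3 beads and primary human leukocytes; IL-2 quantified homogeneously by HTRF with anti-IL-2 K and d2 conjugates.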
uPA generation = blocks generation of uPA at the cell surface; Potency, µM (top dose mostly 38.3 µM), inactives show top-dose activity change, negative = inhibition, usual class: inhibitors; 330,000 compounds, 0.31% hits; cell surface uPA generation assay, qHTS; active = well fitted inhibition curve with a large enough effect; inconclusive = small, poorly fitted or top-dose-only effect; inactive = no such curve, though single readings can be large or run the other way; tested in mouse RAW 264.7 cells; also: potency is read from the fitted curve at half-maximal effect; % is scaled to controls: 0 for no effect and ±100 for the full control effect; nearly all actives have a fitted effect of over 55% in size
ClpP mod = qHTS Assay for Activators of ClpP | purified B. subtilis ClpP, FRET peptide cleavage, 20 min | Potency, µM (doses to about 57.5 µM), inactives show top-dose activity change, negative = active | AID 651965, 2013 | 340,000 compounds, 1.9% hits | ATP-dependent Clp protease proteolytic subunit (Bacillus subtilis (strain 168)), P80244; active = well fitted falling curve with a large enough effect; inconclusive = small, poorly fitted or top-dose-only effect; inactive = no such curve, though single readings can be large or run the other way; also: potency is read from the fitted curve at half-maximal effect; the source files actives as falling curves though it sought activators and does not explain the sign; nearly all actives have a fitted effect of over 65% in size
Target sequence (P80244 whole entry, looked up): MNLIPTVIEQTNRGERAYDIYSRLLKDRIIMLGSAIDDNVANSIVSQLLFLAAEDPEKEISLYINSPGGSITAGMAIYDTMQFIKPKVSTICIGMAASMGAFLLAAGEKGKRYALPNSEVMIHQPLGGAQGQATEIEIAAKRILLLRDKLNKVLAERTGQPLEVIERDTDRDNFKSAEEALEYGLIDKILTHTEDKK
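FRET quenching reversal measured ClpP activation: 10 microg/mL B. subtilis ClpP at pH 8 with the FRET-FV decapeptide, read at 430 nm after 320 nm excitation. The 20-min minus 0-min signal was scaled between DMSO/no-enzyme wells and ADEP (5.8 microM final).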
Sfp PPTase inh = blocks B. subtilis Sfp PPTase activity. 310,000 compounds, 3.5% hits. Biochemical Sfp PPTase activity, qHTS. Potency, µM, without a hit: largest response in the series, negative = inhibition, actives largely listed as inhibitors. AID 1490;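 also: the enzyme is Sfp with the accession as filed and its product quenches rhodamine fluorescence; potency is read from the fitted curve at half-maximal effect; 0% = enzyme reaction without inhibitor and -100% = no enzyme wells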
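Sfp 15 nM + cpd, 15 min RT; start w/ rhodamine-CoA 5 uM, BHQ-2-YbbR 12.5 uM (final); 50 mM Hepes pH 7.6, 10 mM MgCl2, 0.01% NP-40, 0.01% BSA; read 525/598 nm at 0 and 30 min.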
Active calls of the source: *; [ ] = another dose, or the depositor's remark. Unless noted, calls follow the shape of the dose curve; as a rule, active = well fitted curve in the direction sought with a large enough effect; inconclusive = small, poorly fitted or top-dose-only effect, or another doubt; inactive = no such curve, though single readings can be large; an effect the other way counts as inactive or inconclusive.

How did CNC(=O)c1nnsc1S(=O)(=O)c1ccc(Cl)cc1 do in these assays?
TCR act: 1%; uPA generation: -12%; Sfp PPTase inh: 7.1µM*

What do the screens show for `C=CCn1c(C)cc(-c2csc(NCC)n2)c1C`?
TCR act: 10%; uPA generation: 6%; Sfp PPTase inh: inconclusive

What do the screens show for `O=C1NCCN1c1ncc([N+](=O)[O-])s1`?
TCR act: -1%; uPA generation: 19%; ClpP mod: -4%; Sfp PPTase inh: 13%

What do the screens show for `CC(C)(C)n1nnnc1C(c1ccncc1)N1CCN(c2ccc(O)cc2)CC1` (stereo not given)?
TCR act: -1%; uPA generation: -8%; ClpP mod: 2%; Sfp PPTase inh: 16µM*

Results for O=C(Nc1ccc2nc(SCC(=O)N3CCCc4ccccc43)sc2c1)c1ccccc1 ?
ClpP mod: 14µM*

What do the screens show for `COC(=O)C1Cc2c([nH]c3ccccc23)CN1` (stereo not given)?
TCR act: 4%; uPA generation: -8%; ClpP mod: 32µM*; Sfp PPTase inh: 11%

Results for N/C(=N\N=C/c1ccc(F)cc1)N/N=C\c1ccc(F)cc1 ?
TCR act: -5%; uPA generation: -24%; ClpP mod: 0%; Sfp PPTase inh: -7%

What do the screens show for `CCOC(=O)N1CCN(CC(=O)Nc2c(C(=O)OC)[nH]c3ccccc23)CC1`?
TCR act: 3%; uPA generation: -22%; ClpP mod: -21%; Sfp PPTase inh: -7%

Results for CCOC(=O)/C(C)=N/Nc1nc(-c2ccc(NC(C)=O)cc2)cs1 ?
TCR act: 4%; uPA generation: -2%; Sfp PPTase inh: 28µM*

How did COc1ccccc1C1NC(c2ccc3c(c2)OCO3)=CC(c2cc(Cl)ccc2O)N1 (stereo not given) do in these assays?
ClpP mod: -16%

What do the screens show for `COc1ccc(CCNC(=O)c2cnc3sc(N4CCOCC4)nn3c2=O)cc1`?
ClpP mod: 28µM*

Results for COC(=O)C1=C(C)NC(=O)/C1=C\c1cc(C)n(-c2ccc(F)cc2)c1C ?
TCR act: -2%; uPA generation: 1%; Sfp PPTase inh: 35µM*

How did CC12C=CC(=O)C=C1[C@@H](F)CC1C2C(O)CC2(C)C1CC[C@]2(O)C(=O)CO (stereo not given in full) do in these assays?
Sfp PPTase inh: 3%

Results for O=C(CN(C(=O)c1csnn1)c1cccc(Cl)c1)NC1CCCCC1 ?
TCR act: -2%; uPA generation: 13%; ClpP mod: 2%; Sfp PPTase inh: 13%

How did Cc1nn(-c2cccc(Cl)c2)c2nc(-c3ccco3)cc(C(=O)O)c12 do in these assays?
TCR act: -2%; uPA generation: 4%; ClpP mod: 14µM*; Sfp PPTase inh: 28µM*

How did CCC1=C2CC[C@H]3C(=O)N(c4ccccc4)C(=O)[C@H]3[C@H]2[C@@]2(Cc3ccccc3)C(=O)N(CC(=O)OC)C(=O)N2C1=O do in these assays?
Sfp PPTase inh: 13%

How did Cc1ccc(CN(Cc2ccccc2)C(=S)NCC(=O)NCc2cccnc2)o1 do in these assays?
TCR act: 1%; uPA generation: 0%; ClpP mod: 1%; Sfp PPTase inh: 25µM*

How did COc1cccc(OC)c1C(=O)Nc1ccccc1Sc1ccccc1 do in these assays?
TCR act: -4%; uPA generation: -5%; ClpP mod: 0%

How did COc1cccc(Nc2ncc3nc(C)c(=O)n(CCc4ccccc4)c3n2)c1 do in these assays?
Sfp PPTase inh: 15%

Results for Cc1cc(-c2ccco2)c(C#N)c2nc3ccccc3n12 ?
TCR act: -5%; uPA generation: -8%; ClpP mod: inconclusive; Sfp PPTase inh: 50µM*

Results for Cc1cc(=O)[nH]c2nnc(SCC(N)=O)n12 ?
ClpP mod: -19%

What do the screens show for `CC(=O)Nc1nc(C)c(-c2csc(Nc3ccc(O)cc3)n2)s1`?
TCR act: 2%; uPA generation: -17%; ClpP mod: -10%; Sfp PPTase inh: 35µM*

How did CCOC(=O)C1=C(C)N=c2s/c(=C/c3cccc([N+](=O)[O-])c3O)c(=O)n2C1c1ccc(OC)cc1OC (stereo not given) do in these assays?
TCR act: -4%; uPA generation: 2%; Sfp PPTase inh: 50µM*

Results for N#CC1=C(N)SC(N)=C(C#N)C1C1CC=CCC1 (stereo not given) ?
TCR act: -9%; uPA generation: -15%; ClpP mod: 0%; Sfp PPTase inh: 20µM*

What do the screens show for `Cc1nc(CC(=O)Nc2ccc(N(C)C)cc2)cs1`?
ClpP mod: -1%

How did Cc1ccc(-c2nnc3c(C(F)(F)F)nc4ccccc4n23)cc1 do in these assays?
TCR act: 10%; uPA generation: -2%; ClpP mod: 13µM*; Sfp PPTase inh: 8%

Results for COc1ccc(C(=O)Nc2ccc3c(c2)N(C)C(=O)c2ccccc2S3)cc1OC ?
ClpP mod: -13%

How did CCOC(=O)CCCc1ccc(/C(C)=N/NC(N)=S)cc1 do in these assays?
TCR act: -1%; uPA generation: -25%; ClpP mod: 1%; Sfp PPTase inh: 56µM*

What do the screens show for `O=C(Nc1nc2ccccc2n1CCOc1ccccc1)c1ccco1`?
TCR act: -10%; uPA generation: -10%; ClpP mod: -12%; Sfp PPTase inh: -3%

Results for NC(=O)c1ccccc1NC(=O)C1CCCO1 (stereo not given) ?
TCR act: -3%; uPA generation: -1%; Sfp PPTase inh: 2%

What do the screens show for `COc1cccc(CN2CCC(C(=O)N3CCN(Cc4ccc5c(c4)OCO5)CC3)CC2)c1OC`?
TCR act: -3%; uPA generation: -5%; ClpP mod: 18µM*; Sfp PPTase inh: 18%

How did Cc1cccc(S(=O)(=O)c2c(N)n(Cc3ccco3)c3nc4ccccc4nc23)c1 do in these assays?
TCR act: 0%; uPA generation: 3%; ClpP mod: 6.3µM*; Sfp PPTase inh: inconclusive

How did COCCNCCOc1ccccc1-c1ccccc1 do in these assays?
TCR act: 2%; uPA generation: -2%; ClpP mod: -3%; Sfp PPTase inh: 50µM*

How did COc1ccc2[nH]c3c(=O)n(CCN4CCOCC4)cnc3c2c1 do in these assays?
TCR act: 3%; uPA generation: 3%; Sfp PPTase inh: 8%

Results for Cc1cn2c(=O)c(S(=O)(=O)NCCc3ccccc3)c(C)nc2s1 ?
ClpP mod: 28µM*

How did COc1ccc(-c2ccc(-c3noc(C(C)C)n3)c(OC)n2)cc1 do in these assays?
TCR act: 5%; uPA generation: 4%; ClpP mod: 56%; Sfp PPTase inh: 56µM*

What do the screens show for `CCCCC1=CC2=C(c3ccco3)C(=O)C(C)(OC(=O)c3ccc(OC)cc3)C(=O)C2=CN1CC1CC1` (stereo not given)?
TCR act: -57%; uPA generation: -14%; ClpP mod: 0%; Sfp PPTase inh: 17%

Results for Cc1c(Br)c([N+](=O)[O-])nn1CCCC(=O)N1CCN(c2ccccc2)CC1 ?
TCR act: -3%; uPA generation: -2%; ClpP mod: 14µM*; Sfp PPTase inh: 4%

Compound activity deposited in PubChem BioAssay by National Center for Advancing Translational Sciences (NCATS).
